Each structure is given as a SMILES string. Records with an inconclusive call do not appear. The source made the active and inactive calls. Rule for the calls, unless noted: active = hit-call score of the fitted dose curve at least 0.9, where 1 is the maximum; inactive = score below 0.9.

Test [1] can be described thus: ATG_NFI_CIS: Attagene CIS-FACTORIAL HepG2 Assay for human Nuclear Factor I (NFI) (AID 2282989). Conditions: HepG2 cis-regulatory reporter, NFI response element transcription; actives raise or lower the signal. An outline of the steps: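 Read-out: reporter mRNA via RT-PCR plus capillary electrophoresis with fluorescence detection. Transiently transfected HepG2 (endogenous TF activity on cis promoters), 24 h compound exposure; gain or loss of signal fitted against DMSO.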

Test [2] deals with Myc proto-oncogene protein (Homo sapiens) (UniProt P01106). Briefly: ATG_Myc_CIS: Attagene CIS-FACTORIAL HepG2 Assay for human Myelocytomatosis (Myc) Proto-Oncogene Transcription Factor (AID 2282990). The following applies: HepG2, Attagene cis-reporter transcription factor activity; actives raise or lower the signal. The method in brief:
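Cells of the HepG2 human liver line bear multiple cis-driven reporter transcription units. Reporter mRNA after 24 h exposure is reverse-transcribed, amplified, labelled and resolved by capillary electrophoresis, with gain- or loss-of-signal fitting relative to DMSO.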

Test [3] can be described thus: ATG_NF_kB_CIS: Attagene CIS-FACTORIAL HepG2 Assay for human Nuclear Factor Kappa B (NF-kB) (AID 2282991). The following applies: HepG2 Attagene cis-factorial NF-kB reporter mRNA; actives raise or lower the signal. The method in brief: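 Multiplexed cis-reporter assay in transiently transfected HepG2. 24 h treatment; RNA isolated, RT-PCR, labelled fragments resolved by CE. DMSO baseline.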

Test [4] is described as follows: ATG_NRF2_ARE_CIS: Attagene CIS-FACTORIAL HepG2 Assay for human Nuclear Factor Erythroid 2 Related Factor 2 (NFR2) response to Antioxidant Response Elements (ARE) (AID 2282992).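 For AC50: reporter mRNA level measured by RT-PCR and capillary electrophoresis fluorescence.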 The following applies: HepG2 Attagene ARE/NRF2 reporter, transcription factor activity; actives raise or lower the signal. An outline of the steps:
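Multiplexed reporter mRNA profiling in HepG2 after a 24 h chemical exposure. Curves fitted in both directions relative to DMSO negative control.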

A short description of test [5]: ATG_Oct_MLP_CIS: Attagene CIS-FACTORIAL HepG2 Assay for human Octamer-Binding Transcription Factor (Oct) (AID 2282993). Conditions: HepG2 Attagene cis-factorial Oct reporter, mRNA; actives raise or lower the signal. The method in brief: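 Read-out: reporter mRNA via RT-PCR plus capillary electrophoresis of 6-FAM-labelled fragments. Transiently transfected HepG2, 24 h exposure, endogenous TF activity on cis elements. Gain or loss of signal fitted relative to DMSO.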

Test [6] addresses human Peroxisome Proliferator-activated Receptor alpha (PPARa), PPARA (gene 5465) (UniProt Q07869). Briefly: ATG_PPARa_TRANS: Attagene TRANS-FACTORIAL HepG2 Assay for human Peroxisome Proliferator-activated Receptor alpha (PPARa) (AID 2283001; active = hit-call score of the fitted dose curve at least 0.9, where 1 is the maximum). The method in brief: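 Read-out is fluorescence of reporter cDNA fragments resolved by capillary electrophoresis after RT-PCR. Human HepG2 liver cells carried transfected PPARa-Gal4 chimera and GAL4-UAS reporter units, treated 24 h; activity scored as increase over DMSO.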

The target in test [7] is human Peroxisome Proliferator-activated Receptor delta (PPARd), PPARD (gene 5467) (UniProt Q03181). As to the kind of experiment: ATG_PPARd_TRANS: Attagene TRANS-FACTORIAL HepG2 Assay for human Peroxisome Proliferator-activated Receptor delta (PPARd) (AID 2283002; active = hit-call score of the fitted dose curve at least 0.9, where 1 is the maximum). An outline of the steps:
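Cell-based TRANS reporter: HepG2, transient MRTU transfection, 24 h exposure. Readout = reporter mRNA (RT-PCR/CE, 6-FAM). Gain-of-signal fit vs DMSO control.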

Test [8] concerns the target Peroxisome proliferator-activated receptor gamma (Homo sapiens) (UniProt P37231). Briefly: ATG_PPARg_TRANS: Attagene TRANS-FACTORIAL HepG2 Assay for human Peroxisome Proliferator-activated Receptor-gamma (PPARg) (AID 2283007; active = hit-call score of the fitted dose curve at least 0.9, where 1 is the maximum). The method in brief:
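Human hepatoma HepG2, transient MRTU transfection, 24 h treatment. mRNA reporter signal by RT-PCR plus capillary electrophoresis, fluorescence detection; fitted for increase over DMSO negative control.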

Test [9] has as its target Nuclear receptor subfamily 1 group I member 2 (Homo sapiens) (UniProt O75469). As to the kind of experiment: ATG_PXR_TRANS: Attagene TRANS-FACTORIAL HepG2 Assay for human Pregnane X Receptor (PXR) (AID 2283008; active = hit-call score of the fitted dose curve at least 0.9, where 1 is the maximum). The method in brief: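 Measures mRNA induction of a GAL4-UAS-driven reporter in human HepG2 cells transiently expressing PXR fused to Gal4, following 24 h treatment. DMSO served as negative control and baseline.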

Test [10] deals with human Retinoic Acid Receptor beta (RARb), RARB (gene 5915) (UniProt P10826). Briefly: ATG_RARb_TRANS: Attagene TRANS-FACTORIAL HepG2 Assay for human Retinoic Acid Receptor beta (AID 2283004; active = hit-call score of the fitted dose curve at least 0.9, where 1 is the maximum). The method in brief:
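HepG2, transient MRTU transfection, NR–Gal4 chimera, 24 h treatment; RT-PCR plus CE fluorescence detection of reporter mRNA; gain of signal vs DMSO.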

The target of test [11] is Cellular tumor antigen p53 (Homo sapiens) (UniProt P04637). As to the kind of experiment: ATG_p53_CIS: Attagene CIS-FACTORIAL HepG2 Assay for human p53 Transcription Factor (AID 2282994). The following applies: HepG2 p53 cis-element reporter, Attagene mRNA; actives raise or lower the signal. The method in brief:
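Multiplexed reporter mRNA assay in human HepG2 liver cells; cis-regulated units report endogenous factor activity. Values come from bidirectional curve fitting against DMSO negative control after 24 h treatment.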

Test [12] deals with human RAR-related Orphan Receptor beta (RORb), RORB (gene 6096) (UniProt Q92753). Briefly: ATG_RORb_TRANS: Attagene TRANS-FACTORIAL HepG2 Assay for human RAR-related Orphan Receptor beta (RORb) (AID 2283010; active = hit-call score of the fitted dose curve at least 0.9, where 1 is the maximum). An outline of the steps:
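Readout is reporter-gene mRNA induction, detected as fluorescence after RT-PCR and capillary electrophoresis, fitted for gain of signal against DMSO controls. Transiently transfected HepG2 liver cells carrying GAL4-UAS reporter constructs were treated for 24 hours.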

For test [13], the target named is human Retinoic Acid Receptor gamma (RARg), RARG (gene 5916) (UniProt P13631). As to the kind of experiment: ATG_RARg_TRANS: Attagene TRANS-FACTORIAL HepG2 Assay for human Retinoic Acid Receptor gamma (RARg) (AID 2283009; active = hit-call score of the fitted dose curve at least 0.9, where 1 is the maximum). An outline of the steps: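 Transient transfection of HepG2 with multi-reporter constructs, then 24 h chemical treatment. Total RNA isolated, reverse-transcribed, PCR-amplified, fluorescently labelled and resolved by capillary electrophoresis; activity scored as mRNA induction versus DMSO.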

Test [14] deals with Retinoic acid receptor alpha (Homo sapiens) (UniProt P10276). Briefly: ATG_RARa_TRANS: Attagene TRANS-FACTORIAL HepG2 Assay for human Retinoic Acid Receptor alpha (RARa) (AID 2283005; active = hit-call score of the fitted dose curve at least 0.9, where 1 is the maximum). The method in brief: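 Reporter transcripts, measured by RT-PCR with fluorescent labeling and capillary electrophoresis after 24 h dosing, reflect activity of an exogenous human RARa–GAL4 fusion in transiently transfected HepG2. Fitted for increase relative to DMSO.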
Chain of Retinoic acid receptor alpha (Homo sapiens) (P10276 whole entry, looked up, the tested form may be a part): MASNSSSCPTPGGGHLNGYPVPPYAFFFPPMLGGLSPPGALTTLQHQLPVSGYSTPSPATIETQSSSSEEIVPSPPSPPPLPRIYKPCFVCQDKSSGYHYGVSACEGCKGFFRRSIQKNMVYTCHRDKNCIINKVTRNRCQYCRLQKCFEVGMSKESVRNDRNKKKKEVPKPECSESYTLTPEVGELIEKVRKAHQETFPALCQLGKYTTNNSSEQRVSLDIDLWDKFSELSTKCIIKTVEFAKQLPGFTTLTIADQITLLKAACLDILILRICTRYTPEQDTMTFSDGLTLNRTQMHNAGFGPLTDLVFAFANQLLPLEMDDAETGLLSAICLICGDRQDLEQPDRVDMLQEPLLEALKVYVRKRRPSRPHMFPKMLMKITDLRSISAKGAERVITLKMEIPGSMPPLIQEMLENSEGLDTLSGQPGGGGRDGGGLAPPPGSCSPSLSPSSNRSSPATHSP

Chain of human Peroxisome Proliferator-activated Receptor alpha (PPARa), PPARA (gene 5465) (Q07869 whole entry, looked up, the tested form may be a part): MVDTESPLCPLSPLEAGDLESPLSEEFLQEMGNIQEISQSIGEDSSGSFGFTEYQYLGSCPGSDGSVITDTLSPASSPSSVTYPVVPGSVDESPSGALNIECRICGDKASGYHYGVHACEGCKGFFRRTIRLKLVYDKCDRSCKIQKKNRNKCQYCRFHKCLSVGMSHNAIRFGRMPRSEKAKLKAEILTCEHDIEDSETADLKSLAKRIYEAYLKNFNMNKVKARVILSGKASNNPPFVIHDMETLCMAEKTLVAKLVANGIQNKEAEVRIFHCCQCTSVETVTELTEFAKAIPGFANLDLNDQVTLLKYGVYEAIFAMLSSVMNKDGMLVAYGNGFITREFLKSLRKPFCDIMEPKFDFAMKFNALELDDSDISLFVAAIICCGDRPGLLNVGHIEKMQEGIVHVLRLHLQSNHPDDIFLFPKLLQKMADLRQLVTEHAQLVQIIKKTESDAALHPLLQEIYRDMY
Chain of human Retinoic Acid Receptor gamma (RARg), RARG (gene 5916) (P13631 whole entry, looked up): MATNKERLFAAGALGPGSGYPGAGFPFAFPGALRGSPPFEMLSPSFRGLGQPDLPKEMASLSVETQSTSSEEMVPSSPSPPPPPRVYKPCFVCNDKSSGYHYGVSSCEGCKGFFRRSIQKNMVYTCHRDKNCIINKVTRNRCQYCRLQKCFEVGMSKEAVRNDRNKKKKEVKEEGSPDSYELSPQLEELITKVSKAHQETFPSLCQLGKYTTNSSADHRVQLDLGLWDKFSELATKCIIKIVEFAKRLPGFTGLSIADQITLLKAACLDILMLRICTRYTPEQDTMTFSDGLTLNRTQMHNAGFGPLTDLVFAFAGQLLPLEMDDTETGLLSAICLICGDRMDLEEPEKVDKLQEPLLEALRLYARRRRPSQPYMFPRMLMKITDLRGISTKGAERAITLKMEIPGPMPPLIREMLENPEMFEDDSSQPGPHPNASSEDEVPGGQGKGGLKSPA
Chain of Peroxisome proliferator-activated receptor gamma (Homo sapiens) (P37231 whole entry, looked up): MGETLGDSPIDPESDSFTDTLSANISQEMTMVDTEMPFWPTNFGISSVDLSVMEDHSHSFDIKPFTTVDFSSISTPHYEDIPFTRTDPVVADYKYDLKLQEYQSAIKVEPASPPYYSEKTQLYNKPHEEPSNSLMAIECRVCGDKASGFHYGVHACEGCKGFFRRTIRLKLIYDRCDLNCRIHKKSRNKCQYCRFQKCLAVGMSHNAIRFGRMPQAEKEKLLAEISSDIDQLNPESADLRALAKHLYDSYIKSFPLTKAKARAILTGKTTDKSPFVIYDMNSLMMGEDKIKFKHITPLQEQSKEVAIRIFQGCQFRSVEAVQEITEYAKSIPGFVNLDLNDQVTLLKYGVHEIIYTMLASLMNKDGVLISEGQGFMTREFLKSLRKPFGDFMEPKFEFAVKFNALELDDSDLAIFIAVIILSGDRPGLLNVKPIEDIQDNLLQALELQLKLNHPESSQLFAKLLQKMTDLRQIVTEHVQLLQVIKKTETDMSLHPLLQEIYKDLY
Chain of Nuclear receptor subfamily 1 group I member 2 (Homo sapiens) (O75469 whole entry, looked up, the tested form may be a part): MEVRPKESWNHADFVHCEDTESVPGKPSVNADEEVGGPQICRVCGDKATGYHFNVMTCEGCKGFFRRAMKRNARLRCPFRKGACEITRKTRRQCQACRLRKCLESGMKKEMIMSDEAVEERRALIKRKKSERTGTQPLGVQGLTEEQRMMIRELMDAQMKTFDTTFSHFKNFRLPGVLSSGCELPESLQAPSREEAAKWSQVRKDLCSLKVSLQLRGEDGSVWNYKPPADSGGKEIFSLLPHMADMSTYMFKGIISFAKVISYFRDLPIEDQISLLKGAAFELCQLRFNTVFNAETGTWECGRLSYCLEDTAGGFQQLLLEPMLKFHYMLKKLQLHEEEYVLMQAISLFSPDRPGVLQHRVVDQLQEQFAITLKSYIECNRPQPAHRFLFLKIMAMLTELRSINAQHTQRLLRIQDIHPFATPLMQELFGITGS
Chain of Cellular tumor antigen p53 (Homo sapiens) (P04637 whole entry, looked up): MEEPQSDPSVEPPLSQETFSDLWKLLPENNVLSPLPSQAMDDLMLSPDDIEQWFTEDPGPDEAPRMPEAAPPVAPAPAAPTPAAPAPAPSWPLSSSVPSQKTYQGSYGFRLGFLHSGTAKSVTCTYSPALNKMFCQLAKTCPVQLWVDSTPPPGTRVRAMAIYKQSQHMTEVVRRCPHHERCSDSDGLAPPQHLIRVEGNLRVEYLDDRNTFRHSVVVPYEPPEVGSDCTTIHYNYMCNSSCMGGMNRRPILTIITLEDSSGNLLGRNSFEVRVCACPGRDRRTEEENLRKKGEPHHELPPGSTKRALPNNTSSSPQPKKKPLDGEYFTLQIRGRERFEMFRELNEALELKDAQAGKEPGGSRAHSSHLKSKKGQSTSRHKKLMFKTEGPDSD
Chain of human Peroxisome Proliferator-activated Receptor delta (PPARd), PPARD (gene 5467) (Q03181 whole entry, looked up): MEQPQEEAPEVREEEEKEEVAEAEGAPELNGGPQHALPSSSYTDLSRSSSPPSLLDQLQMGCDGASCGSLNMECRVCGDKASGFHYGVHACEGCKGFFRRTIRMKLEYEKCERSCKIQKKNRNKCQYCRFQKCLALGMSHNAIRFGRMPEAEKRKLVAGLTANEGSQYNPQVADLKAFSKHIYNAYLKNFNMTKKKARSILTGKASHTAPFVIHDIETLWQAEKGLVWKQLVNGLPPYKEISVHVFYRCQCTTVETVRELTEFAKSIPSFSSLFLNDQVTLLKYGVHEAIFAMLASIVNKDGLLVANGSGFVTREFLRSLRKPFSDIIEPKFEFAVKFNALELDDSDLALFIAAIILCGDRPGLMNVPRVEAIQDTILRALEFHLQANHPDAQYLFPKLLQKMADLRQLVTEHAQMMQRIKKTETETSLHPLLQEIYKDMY
Chain of Myc proto-oncogene protein (Homo sapiens) (P01106 whole entry, looked up): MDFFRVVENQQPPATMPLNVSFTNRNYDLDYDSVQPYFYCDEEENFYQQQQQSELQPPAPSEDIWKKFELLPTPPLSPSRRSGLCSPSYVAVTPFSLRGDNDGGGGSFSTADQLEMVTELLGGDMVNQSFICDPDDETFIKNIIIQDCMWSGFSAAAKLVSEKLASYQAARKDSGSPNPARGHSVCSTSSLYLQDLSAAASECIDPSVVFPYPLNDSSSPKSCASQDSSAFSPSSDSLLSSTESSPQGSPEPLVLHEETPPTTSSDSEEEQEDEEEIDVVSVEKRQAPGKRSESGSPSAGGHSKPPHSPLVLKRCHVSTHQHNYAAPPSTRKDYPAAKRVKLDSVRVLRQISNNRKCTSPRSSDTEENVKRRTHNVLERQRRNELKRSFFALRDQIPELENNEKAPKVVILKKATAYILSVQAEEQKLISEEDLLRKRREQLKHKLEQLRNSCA
Chain of human Retinoic Acid Receptor beta (RARb), RARB (gene 5915) (P10826 whole entry, looked up, the tested form may be a part): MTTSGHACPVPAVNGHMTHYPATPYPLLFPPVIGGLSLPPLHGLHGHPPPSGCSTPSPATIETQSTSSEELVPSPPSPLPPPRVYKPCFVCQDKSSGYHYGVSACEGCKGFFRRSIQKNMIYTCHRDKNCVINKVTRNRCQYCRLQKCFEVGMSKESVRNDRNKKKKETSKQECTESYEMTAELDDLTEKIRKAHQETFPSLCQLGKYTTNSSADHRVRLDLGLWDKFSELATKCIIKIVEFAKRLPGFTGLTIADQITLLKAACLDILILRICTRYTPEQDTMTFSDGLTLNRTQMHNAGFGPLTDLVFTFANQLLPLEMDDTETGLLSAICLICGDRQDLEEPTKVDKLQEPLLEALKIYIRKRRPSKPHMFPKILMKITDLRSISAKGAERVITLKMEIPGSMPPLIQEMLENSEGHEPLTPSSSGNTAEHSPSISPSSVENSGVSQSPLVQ
Chain of human RAR-related Orphan Receptor beta (RORb), RORB (gene 6096) (Q92753 whole entry, looked up, the tested form may be a part): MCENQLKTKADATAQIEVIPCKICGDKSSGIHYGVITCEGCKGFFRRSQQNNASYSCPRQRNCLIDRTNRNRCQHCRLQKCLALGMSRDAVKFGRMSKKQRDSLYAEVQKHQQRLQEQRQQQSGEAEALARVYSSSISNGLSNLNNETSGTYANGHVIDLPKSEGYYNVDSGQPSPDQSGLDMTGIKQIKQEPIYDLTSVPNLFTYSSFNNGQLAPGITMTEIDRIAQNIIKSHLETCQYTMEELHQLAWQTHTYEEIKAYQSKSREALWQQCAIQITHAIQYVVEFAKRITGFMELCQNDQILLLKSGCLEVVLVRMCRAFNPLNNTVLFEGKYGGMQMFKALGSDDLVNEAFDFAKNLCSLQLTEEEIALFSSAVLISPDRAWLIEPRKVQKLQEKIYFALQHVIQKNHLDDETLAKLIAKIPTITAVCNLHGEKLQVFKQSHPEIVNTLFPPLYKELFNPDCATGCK

Take `CC(=O)CC(=O)Nc1ccccc1`: the result in test [1], in test [2], in [3], in [4], in [5] and in test [6] was inactive. The call in [7], in [8] and in test [9] was inactive.
For `CC1(C)C(=O)N(Cl)C(=O)N1Br`, the outcome in [1], in test [2], in test [3], in test [4], in [5] and in [6] was inactive. Besides, the result in test [10] and in [8] was inactive.
As for `N#Cc1cscn1`, the result in test [1], in [2], in [3], in test [4], in test [11] and in test [6] was inactive. Also, the compound was called inactive in [9].
As to `CC(=O)C(C)O` (centres undefined), the compound was classed as inactive in test [1], in test [2], in test [3], in test [4], in [11] and in test [6]. In [12], the outcome was inactive.
As to `CC(C)c1ccccc1O`, the compound was called inactive in test [1], in test [2], in [3], in [4], in [11] and in test [6]. The compound was called inactive in test [7], in test [9] and in test [13].
In the case of `COC(=O)c1cccnc1`, the compound was classed as inactive in [1], in test [2], in test [3], in [4], in test [11] and in test [6]. Besides, the compound was classed as inactive in test [10] and in [13].
One may read the AC50 as the concentration giving half of the maximal activity seen. As for `O=C1OC(=O)c2c(Br)c(Br)c(Br)c(Br)c21`, the compound was classed as inactive in [1], in test [2], in test [3], in test [5], in test [6] and in [7]. The compound was classed as inactive in [8], in [9] and in test [13]. In addition, the AC50 in test [4] was 100 µM (active).
`CN(C)c1cccc(O)c1`: the result in test [1], in test [2], in test [3], in test [4], in test [5] and in [6] was inactive. Also, the compound was classed as inactive in test [7], in test [8] and in test [12]. In addition, in test [9], the concentration at half-maximal activity (AC50) was 5.57 µM (active).
With `CCC1(C)NC(=O)NC1=O` (centres undefined), the compound was called inactive in [1], in test [2], in test [3], in test [4], in [11] and in test [10]. For the same compound, the outcome in test [13] and in test [12] was inactive.
With `CCCCCCC(C)(C)S`, the result in test [1], in test [2], in [3], in [4], in [5] and in test [6] was inactive. The result in [14], in test [8], in test [9], in [13] and in test [12] was inactive.
As for `CN(C)c1ccncc1`, the outcome in test [1], in [2], in test [3], in [4], in test [5] and in test [6] was inactive. The outcome in test [7], in test [14] and in test [9] was inactive.
For the compound `CCCC[O][Al]([O]CCCC)[O]CCCC`, the outcome in [1], in test [2], in [4], in test [5] and in test [11] was inactive.
As for `Nc1ccn([C@H]2CS[C@@H](CO)O2)c(=O)n1`, the outcome in test [1], in [2], in [3], in test [4], in test [11] and in test [13] was inactive.
For the compound `COCCOCCOCCO`, the result in [1], in [2], in test [4], in test [5], in test [11] and in test [6] was inactive. For the same compound, the outcome in test [12] was inactive.

The record behind these values is PubChem BioAssay (EPA / NIEHS).
